Records with an inconclusive call do not appear. Activity calls are given as the source filed them. The call rests on the fitted dose curve; in most records, active means well fitted curve in the direction sought with a large enough effect in the repeat runs; inconclusive means weak or mixed curves; inactive means no such curve, though single readings can be large; an effect the other way counts as inactive or inconclusive.
Experiments:
[1] = qHTS RealTime-Glo MT Cell Viability Assay in HepG2 cells - 8 hour (AID 1224873); further: nearly all actives have a fitted effect of over 55% in size
Summary of the method: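 Real-time viability: cells seeded at 600 per well together with NanoLuc and cell-permeant prosubstrate, compounds added after 5 h incubation. Luminescence tracked at 0, 8, 16, 24, 32 and 40 h of exposure.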

[2] = qHTS RealTime-Glo MT Cell Viability Assay in HEK293 cells - 40 hour (AID 1224874); details: RealTime-Glo luminescence; max response: stronger effect = lower value; further: nearly all actives have a fitted effect of over 50% in size
Summary of the method: (§1)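 600 cells/well were plated with the nonlytic NanoLuc/prosubstrate reagent, pre-incubated 5 h, then given 23 nL of compound in DMSO. Incubation at 37 C for 40 h, with luminescence from viable-cell-reduced substrate read repeatedly from 0 h.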

[3] = A CellTox Green Cytotoxicity Assay to monitor cytotoxicity in HEK293 cells - 24 hour (AID 1224875); further: series mostly up to about 77 µM; nearly all actives have a fitted effect of over 45% in size
Summary of the method: (§2)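 HEK293 cells, 600/well, were preincubated 5 hours and then exposed to compounds at 37 C for up to 40 hours. A cell-impermeant cyanine dye staining dead-cell DNA was read by fluorescence at 0, 8, 16, 24, 32 and 40 h time points.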

[4] = A CellTox Green Cytotoxicity Assay to monitor cytotoxicity in HepG2 cells - 16 hour (AID 1224876); further: nearly all actives have a fitted effect of over 45% in size
Summary of the method: (§3)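 HepG2 cells, 600/well, preincubated 5 h with CellTox Green dye, then exposed to Tox21 compounds in DMSO at 37 C for up to 40 h. Dead-cell DNA fluorescence read at the indicated time point.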

[5] = qHTS RealTime-Glo MT Cell Viability Assay in HepG2 cells - 32 hour (AID 1224877); further: nearly all actives have a fitted effect of over 55% in size
Summary of the method: (§4)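 Cell number in HepG2 cultures estimated from NanoLuc luminescence generated by metabolic reduction of a prosubstrate by living cells. The homogeneous, nonlytic format allowed repeated reads at 0, 8, 16, 24, 32 and 40 h of compound exposure.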

[6] = A CellTox Green Cytotoxicity Assay to monitor cytotoxicity in HepG2 cells - 24 hour (AID 1224878); further: nearly all actives have a fitted effect of over 45% in size
Summary of the method: as §3

[7] = A CellTox Green Cytotoxicity Assay to monitor cytotoxicity in HepG2 cells - 40 hour (AID 1224879); further: nearly all actives have a fitted effect of over 40% in size
Summary of the method: as §3

[8] = qHTS RealTime-Glo MT Cell Viability Assay in HEK293 cells - 0 hour (AID 1224880); further: top concentration of the series differs between compounds; nearly all actives have a fitted effect of over 45% in size
Summary of the method: as §1

[9] = A CellTox Green Cytotoxicity Assay to monitor cytotoxicity in HEK293 cells - 32 hour (AID 1224881); further: nearly all actives have a fitted effect of over 40% in size
Summary of the method: as §2

[10] = A CellTox Green Cytotoxicity Assay to monitor cytotoxicity in HepG2 cells - 32 hour (AID 1224883); further: nearly all actives have a fitted effect of over 50% in size
Summary of the method: as §3

[11] = A CellTox Green Cytotoxicity Assay to monitor cytotoxicity in HEK293 cells - 8 hour (AID 1224884); further: nearly all actives have a fitted effect of over 35% in size
Summary of the method: as §2

[12] = qHTS RealTime-Glo MT Cell Viability Assay in HEK293 cells - 24 hour (AID 1224886); further: top concentration of the series differs between compounds; nearly all actives have a fitted effect of over 50% in size
Summary of the method: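 Homogeneous bioluminescent viability format in HEK293 cells (600 cells/well). Following 5 h at 37 C/5% CO2, 23 nL compound was pintooled; the signal was measured repeatedly during 40 h incubation.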

[13] = qHTS RealTime-Glo MT Cell Viability Assay in HEK293 cells - 8 hour (AID 1224887); further: top concentration of the series differs between compounds; nearly all actives have a fitted effect of over 50% in size
Summary of the method: as §1

[14] = A CellTox Green Cytotoxicity Assay to monitor cytotoxicity in HEK293 cells - 16 hour (AID 1224888); further: nearly all actives have a fitted effect of over 35% in size
Summary of the method: as §2

[15] = qHTS RealTime-Glo MT Cell Viability Assay in HepG2 cells - 0 hour (AID 1224889); further: nearly all actives have a fitted effect of over 50% in size
Summary of the method: as §4

[16] = A CellTox Green Cytotoxicity Assay to monitor cytotoxicity in HepG2 cells - 8 hour (AID 1224890); further: nearly all actives have a fitted effect of over 45% in size
Summary of the method: as §3

[17] = qHTS assay to identify small molecule antagonists of the estrogen receptor alpha (ER-alpha) signaling pathway using the BG1 cell line in the presence of 0.1 nM 17-beta-estradiol - cell viability counter screen (AID 1259241); further: nearly all actives have a fitted effect of over 40% in size
Summary of the method: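 CellTiter-Fluor read (30 min, 37C) on ER-alpha/ERE-luc VM7Luc4E2 cells; 22 hr compound treatment; agonist 0.1 nM E2 final; same-well multiplex.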

[18] = qHTS assay to identify small molecule antagonists of the androgen receptor (AR) signaling pathway using the MDA cell line in the presence of 0.5 nM R1881 - cell viability counter screen (AID 1259242); further: nearly all actives have a fitted effect of over 45% in size
Summary of the method: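 MDA-kb2 cells (MMTV-luciferase, AR/GR responsive) were treated with compounds plus 0.5 nM R1881 (final) for 16 hr at 37C, 0% CO2. Viability was then read in the same wells as live-cell protease fluorescence (CellTiter-Fluor, 30 min).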

[19] = A CellTox Green Cytotoxicity Assay to monitor cytotoxicity in HepG2 cells - 0 hour (AID 1224882); further: nearly all actives have a fitted effect of over 35% in size
Summary of the method: as §3

[20] = qHTS RealTime-Glo MT Cell Viability Assay in HepG2 cells - 16 hour (AID 1224885); further: nearly all actives have a fitted effect of over 50% in size
Summary of the method: as §4
On the % scale 0 is the no-effect control and ±100 the full control effect.

CC(=O)N[C@H]1[C@H]([C@H](O)[C@H](O)CO)OC(C(=O)O)=C[C@@H]1N=C(N)N
inactive: outcome [1] | max response [2] 2.18% | outcome [3] | outcome [4] | Potency [5] | outcome [6] | Potency [7] | Potency [8] | outcome [9] | Potency [10] | outcome [11] | Potency [12] | Potency [13] | outcome [14] | Potency [15] | outcome [16] | outcome [17] | outcome [18]

CC1(C)OC[C@@H](COC(=O)CCc2ccc(OC[C@@H](O)CNCCNC(=O)N3CCOCC3)cc2)O1
inactive: outcome [1] | max response [2] 4.31% | outcome [3] | outcome [4] | Potency [5] | outcome [6] | Potency [8] | outcome [9] | Potency [19] | Potency [10] | outcome [11] | outcome [20] | Potency [12] | Potency [13] | outcome [14] | Potency [15] | outcome [16] | outcome [17] | outcome [18]

C=COC(=O)C(C)(CC)CCC(C)C (stereo not drawn)
inactive: outcome [1] | max response [2] 0.193% | outcome [3] | outcome [4] | Potency [5] | outcome [6] | Potency [7] | Potency [8] | outcome [9] | Potency [10] | outcome [11] | outcome [20] | Potency [12] | Potency [13] | Potency [15] | outcome [16] | outcome [17] | outcome [18]

CCCCc1nc(Cl)c(CO)n1Cc1ccc(-c2ccccc2-c2nn[nH]n2)cc1
inactive: outcome [1] | max response [2] -16.9% | outcome [3] | outcome [4] | Potency [5] | outcome [6] | Potency [7] | outcome [9] | Potency [19] | Potency [10] | outcome [11] | outcome [20] | Potency [13] | outcome [14] | Potency [15] | outcome [16] | outcome [17] | outcome [18]

CCN(CC#N)c1cccc(C)c1
inactive: outcome [1] | max response [2] 13% | outcome [3] | outcome [4] | Potency [5] | outcome [6] | Potency [8] | outcome [9] | Potency [19] | Potency [10] | outcome [11] | outcome [20] | Potency [12] | Potency [13] | outcome [14] | Potency [15] | outcome [16] | outcome [18]

CCOC(=O)c1cnc2c(cnn2CC)c1NN=C(C)C
inactive: outcome [1] | max response [2] -11.3% | outcome [4] | Potency [5] | outcome [6] | Potency [8] | outcome [9] | Potency [19] | Potency [10] | outcome [11] | outcome [20] | Potency [12] | Potency [13] | outcome [14] | Potency [15] | outcome [16] | outcome [17] | outcome [18]

[Ca+2]
inactive: outcome [1] | max response [2] 5.91% | outcome [3] | outcome [4] | Potency [5] | outcome [6] | Potency [8] | outcome [9] | Potency [19] | Potency [10] | outcome [11] | Potency [13] | outcome [14] | Potency [15] | outcome [16] | outcome [17] | outcome [18]

O=C(c1ccccc1)C1(O)CCCCC1
inactive: outcome [1] | max response [2] -2.37% | outcome [3] | outcome [4] | Potency [5] | outcome [6] | Potency [8] | Potency [10] | Potency [13] | outcome [14] | Potency [15] | outcome [16] | outcome [17] | outcome [18]

CC(CC=O)CC(C)(C)C (stereo not drawn)
inactive: outcome [1] | max response [2] -0.119% | outcome [3] | outcome [4] | Potency [5] | outcome [6] | Potency [8] | outcome [9] | Potency [19] | Potency [10] | outcome [11] | outcome [20] | Potency [12] | Potency [13] | outcome [14] | Potency [15] | outcome [18]

O=C(O)CCCC[P+](c1ccccc1)(c1ccccc1)c1ccccc1
inactive: outcome [1] | max response [2] -10.4% | outcome [3] | Potency [5] | Potency [8] | outcome [9] | Potency [19] | outcome [11] | outcome [20] | Potency [12] | Potency [13] | outcome [14] | Potency [15] | outcome [17] | outcome [18]

CCOC(=O)COC(=O)c1ccccc1C(=O)OCC
inactive: outcome [1] | max response [2] 11% | outcome [3] | outcome [4] | Potency [5] | outcome [6] | outcome [9] | Potency [19] | Potency [10] | outcome [11] | outcome [20] | Potency [12] | Potency [13] | outcome [14] | Potency [15] | outcome [18]

Source: PubChem BioAssay (Tox21)
